High-throughput results: PubChem, National Center for Advancing Translational Sciences (NCATS)
SARS PLpro yeast – inhibitors of SARS-CoV papain-like protease in yeast; S. cerevisiae expressing SARS-CoV PLpro, growth rescue; Potency, µM (series often up to 32.9 µM), for the others: top-dose activity, positive = growth rescue, most hits filed as activators; hit rate 0.19% among 330,000; AID 485353; calls by dose curve; further: potency means the concentration at half of the fitted maximal effect; 0% is about no effect; nearly all actives have a fitted effect of over 55% in size
HCMV antiviral – blocks human cytomegalovirus replication | HFF cells, HCMV-luciferase reporter, 72 h; stronger effect = lower value | activity change, negative = inhibition, % at 57.5 µM | hit rate 4.5% among 410,000 | AID 1259415; in the data active means activity change below about -60%; inconclusive means no clear call, values can overlap the other calls; inactive means above about -39%; further: on the % scale 0 is the no-effect control and ±100 the full control effect
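Human foreskin fibroblasts infected with luciferase-reporter HCMV at MOI 1 PFU/cell, compounds at two doses. Luciferase measured 72 h post infection; normalized to buffer-only basal and Salinomycin (10uM) controls.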
Marburg entry inh – Marburg virus entry inhibition; Marburg virus pseudotyped entry inhibition, cell reporter; Potency, µM (top dose mostly 37.8 µM), inactives show at the highest dose activity change, negative = inhibition, usual class: inhibitors; hit rate 1.8% among 300,000; calls by dose curve; tested in HEK293 cells; further: potency means the concentration at half of the fitted maximal effect; on the % scale 0 is the no-effect control and ±100 the full control effect
FMDV inh – blocks foot and mouth disease virus; FMDV antiviral cell-based qHTS; Potency, µM (highest dose often 57.9 µM), for inactives: at the top dose activity change, negative = inhibition, most hits filed as inhibitors; hit rate 1.2% among 410,000; calls by dose curve; tested in HEK293T cells; further: read-out not given here; potency means the concentration at half of the fitted maximal effect; on the % scale 0 is the no-effect control and ±100 the full control effect; nearly all actives have a fitted effect of over 45% in size
Lassa entry inh – blocks Lassa virus binding to or entry into cells | Lassa virus pseudotype entry inhibition, cell reporter | Potency, µM (titrated, usually from 37.9 µM), without a hit: at the top dose activity change, negative = inhibition, actives largely listed as inhibitors | hit rate 1.2% among 300,000 | AID 540256; calls by dose curve; tested in HEK293 cells; further: potency means the concentration at half of the fitted maximal effect; on the % scale 0 is the no-effect control and ±100 the full control effect; nearly all actives have a fitted effect of over 50% in size
HCV inh – inhibitors of hepatitis C virus infection | Potency, µM (series often up to 41.8 µM), inactives show at the highest dose activity change, negative = inhibition, usual class: inhibitors | Huh7.5.1 HCVcc-Cre infection, luciferase reporter, 44 h | hit rate 3.4% among 340,000; active means well fitted inhibition curve with a large enough effect; inconclusive means small, poorly fitted or top-dose-only effect, or another doubt; inactive means no such curve, though single readings can be large or run the other way; further: potency means the concentration at half of the fitted maximal effect; on the % scale 0 is the no-effect control and ±100 the full control effect
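Infectious HCVcc-Cre (~0.5 moi) was added to cells just after compound, with cells seeded 4 h earlier at 1,000 per well. Luciferase activity after 44 h culture reported infection; substrate was incubated 15 min at room temperature before reading.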
An asterisk follows results filed as active; u = inconclusive; x = no result shown; [ ] = remark or other dose. Rows were chosen to be rich in hits. Some 8% of all compounds tested hit in one or more screens of this group.

SMILES | SARS PLpro yeast | HCMV antiviral | Marburg entry inh | FMDV inh | Lassa entry inh | HCV inh
Cc1ccc(C2=NOC(=O)/C2=C\C=C\c2ccccc2)cc1 | -6% | -109* | u | 14µM* | u | u
NC(=O)c1cccc(-c2ccnc3c2CC(C(=O)Nc2cccc(C(F)(F)F)c2)O3)c1 (stereo not given) | x | -22 | x | 28µM* | x | x
Cc1sc2ncnc(N3CCC(C(=O)Nc4ccc(Cl)cc4Cl)CC3)c2c1C | 1% | -20 | -8% | -30% | 4% | u
Cc1cc2ccccc2n1CCNC(=O)Cc1cccc2ccccc12 | -4% | 34 | x | -27% | x | 6.3µM*
COc1cccc(NC(=O)CSc2nc3ccccc3nc2N2CCCC2)c1 | -8% | u | x | 3% | x | 10µM*
O=C(CSc1nccn1Cc1ccc(F)cc1)NCc1ccc(F)cc1 | x | 4 | x | -12% | -12%[46.1 µM] | x
COc1ccc2cc(C(=O)C3CCCN(Cc4cnc(C)s4)C3)ccc2c1 (stereo not given) | 1% | -78* | -36%[46.1 µM] | 0% | u | 11µM*
N#Cc1ccc(C(=O)Nc2ccn(-c3ccccc3)n2)cc1 | -37% | -75* | u | -22% | 1% | u
O=C(Nc1cccc(-c2csc(-c3ccccc3)n2)c1)c1cccs1 | -11% | -27 | u | x | u | 10µM*
CCOC(=O)N1CCN(CC(O)COc2ccc(-c3ccccc3)cc2)CC1 (stereo not given) | -15% | 0 | x | u | x | -21%
COc1cc2c(cc1OC)C1O[C@](CCCCN3C(=O)c4ccccc4C3=O)(C2)OC2=C1C(=O)c1ccccc1C2=O | 1%[6.58 µM] | x | x | x | x | x
CC(C)(C)c1ccc(C(=O)NC(=S)NCc2cccnc2)cc1 | -70% | -78* | u | -11% | u | 22µM*
CC1=CC(Cc2ccc(C)cc2)C(=O)N=N1 (stereo not given) | x | x | 0% | x | x | x
O=C(Cn1c(=O)n(-c2ccc(F)cc2)c(=O)c2sc3ccccc3c21)NC1CCCCC1 | x | -1 | 12%[46.1 µM] | -1% | 4%[46.1 µM] | x
CC(C)OCCCn1c(=S)[nH]c2ccc(N3CCOCC3)cc2c1=O | 4% | -22 | u | u | 5.8µM* | u
O=C(NC(=S)Nc1ccccn1)c1ccc(-c2ccccc2)cc1 | 5% | -20 | u | 8% | -24%[46.1 µM] | u
COc1ccc(C2=NCCn3c2c2ccc(OC)cc2[n+]3[O-])cc1 | x | 32 | x | x | x | x
CC(C)C(NC(=O)Cc1ccccc1)C(=O)N1CCN(c2cccc(Cl)c2)CC1 (stereo not given) | -5% | -101* | x | u | x | 11µM*
CCc1ccc(-n2nc(C)c3c2NC(=O)CSC3c2ccc(C(=O)OC)cc2)cc1 (stereo not given) | x | -2 | 2%[46.1 µM] | u | 11%[46.1 µM] | x
CCN(CC)S(=O)(=O)c1ccc2c(c1)nc(SCC(N)=O)n2-c1ccc(OC)cc1 | -2% | -30 | -10% | -28% | 13µM* | -17%
c1cc(-c2nnc3sc(C4CCCCC4)nn23)ccn1 | -2% | -80* | -3% | -21% | 4% | -18%
CCN1CCc2c(sc(NC(=O)c3ccc(S(=O)(=O)N4CCOCC4)cc3)c2C(=O)OC)C1 | -1% | 15 | 10µM* | -2% | u | u
CCOC(=O)N1CCC(NC(=O)CSCc2nc(-c3ccc(OCC)cc3)oc2C)CC1 | -2% | u | x | u | x | u
CCCCN(C)CCNC(=O)c1ccc(Cn2c(=S)[nH]c3ccc(Br)cc3c2=O)cc1 | 1% | 15 | u | 43% | 7% | 11µM*
Fc1ccc(Nc2nc(N/N=C/c3ccco3)nc(N3CCCCC3)n2)cc1 | -8% | u | x | 16% | x | 11µM*
CCC(C)(C)c1ccc(OCCCC[n+]2cccc(C)c2C)c(C(C)(C)CC)c1 | -6% | -97* | x | u | x | 18µM*
Cc1sc2ncnc(N3CCC(C(=O)Nc4ccc(Cl)c(Cl)c4)CC3)c2c1C | -8% | 0 | x | u | x | u
Cc1cccc(C(=O)Nc2cccc3cccnc23)c1 | -19% | 120 | x | 65% | x | -5%
Cc1cccc(NC(=S)N/N=C/c2ccc([N+](=O)[O-])s2)c1 | -34% | -93* | u | -12% | 16µM* | 8.9µM*
C/C(=N/OC(=O)c1ccc(C)cc1)C(=O)c1ccc(Br)cc1 | -1% | 26 | x | 0% | x | 31%
